Data published in PubChem BioAssay (Tox21).
Records with an inconclusive call do not appear. Where a call stands in place of a potency, no number is given. The source made the active and inactive calls. Calls come from the whole dose curve; as a rule, active = well fitted cell-killing curve with a large enough effect in the repeat runs; inconclusive = weak or mixed curves; inactive = no such curve, though single readings can be large or run the other way. Starred links: 1 amine or outer side, 2 acyl side, 3 side chain; linkers in the order of their positions; H or OH if unused. Positions of bridges follow the written chain, without caps; N, C: chain ends. Non-standard residues stand in square brackets, D forms with d. Residues, ends and D or L forms follow the SMILES beside them. *: point of attachment. X5 = NC1=N[C@@H]([C@H](N[*:1])C(=O)[*:2])C[C@H](O)N1; ΔAla(Z-3-ureido) = NC(=O)N/C=C(\N)C(=O)O; β3hOrn = NCCC[C@H](N)CC(=O)*; Dap = NC[C@H](N)C(=O)O

Test: qHTS assay for identifying genotoxic compounds that show differential cytotoxicity against isogenic chicken DT40 cell lines with known DNA damage response pathways - Rad54/Ku70 mutant cell line (AID 743015); note: nearly all actives have a fitted effect of over 60% in size
Conditions: DT40 Rad54/Ku70 mutant viability, CellTiter-Glo, 40 h; series mostly up to 66.8 µM

Compound	Potency
CC(=O)Oc1cccc(C(=O)O)c1OC(C)=O	inactive
OC1OC[C@@H](O)[C@H](O)[C@@H]1O (stereo not given in full)	inactive
CO[C@H]1[C@@H](O)[C@H](N)[C@@H](O[C@H]2O[C@H]([C@H](C)N)CC[C@H]2N)[C@H](O)[C@@H]1N(C)C(=O)CN	inactive
NCCCC[C@H](NC(=O)[C@@H]1CCCN1C(=O)[C@@H]1CSSC[C@H](N)C(=O)N[C@@H](Cc2ccccc2)C(=O)N[C@@H](Cc2ccccc2)C(=O)N[C@@H](CCC(N)=O)C(=O)N[C@@H](CC(N)=O)C(=O)N1)C(=O)NCC(N)=O	inactive
CC(=O)[C@@]1(O)CC[C@H]2[C@@H]3C=C(Cl)C4=CC(=O)[C@@H]5C[C@@H]5[C@]4(C)[C@H]3CC[C@@]21C	inactive
CCC(C)[C@@H](N)C(=O)O (stereo not given in full)	inactive

Test: qHTS assay to identify small molecule antagonists of the androgen receptor (AR) signaling pathway - cell viability counter screen (AID 743033; note: nearly all actives have a fitted effect of over 45% in size)
Conditions: AR-bla HEK293 viability, CellTiter-Glo luminescence, 16 h; series mostly up to 58.5 µM

Compound	Potency
O=C(O)c1ccc(OCCn2ccnc2)cc1	inactive
COc1ccc(CNCC(O)COc2ccc3[nH]c(=O)ccc3c2)cc1OC (stereo not given)	inactive
Cc1cc(C(=O)NNCc2ccccc2)no1	inactive
Nc1ncnc(Nc2ccc(Cl)cc2)n1	inactive
CCCCC(=O)OCC(=O)[C@]1(O)Cc2c(O)c3c(c(O)c2[C@@H](O[C@H]2C[C@H](NC(=O)C(F)(F)F)[C@H](O)[C@H](C)O2)C1)C(=O)c1c(OC)cccc1C3=O	inactive
CCCCCCCCCCCCCCCCCCCCCCO	inactive
O=C1NC(=O)[C@H]2[C@@H]1[C@@H]1C=C[C@H]2C1	inactive
O=C(O)C1CCCN1 (stereo not given)	inactive
NC(=O)OCC(O)COc1ccc(Cl)cc1 (stereo not given)	inactive
COC(=O)CC[C@H](N)C(=O)O	inactive
CC1(C)S[C@@H]2[C@H](NC(=O)C(C(=O)O)c3ccsc3)C(=O)N2[C@H]1C(=O)O (stereo not given in full)	inactive
CCOC(=O)Oc1c(OC)cc(C(=O)O[C@@H]2C[C@@H]3CN4CCc5c([nH]c6cc(OC)ccc56)[C@H]4C[C@@H]3[C@H](C(=O)OC)[C@H]2OC)cc1OC	inactive
CC(O)CN(C)C (stereo not given)	inactive
CO[C@H]1O[C@@H]2O[C@@]3(C)CC[C@H]4[C@H](C)CC[C@@H]([C@H]1C)[C@@]24OO3	inactive
CCCCCCCCCCCCCCCC(=O)O[C@@H]1[C@@H](O)[C@@H](O)[C@@H]([C@H](NC(=O)[C@@H]2C[C@@H](CCC)CN2C)[C@H](C)Cl)O[C@@H]1SC	inactive
COc1ccccc1N1CCN(CCCC(=O)c2ccc(F)cc2)CC1	inactive
COC1=C(C(=O)O)N2C(=O)[C@@H](NC(=O)[C@H](N)C3=CCC=CC3)[C@H]2SC1	inactive
CCNC(=O)[C@@H]1CCCN1C(=O)[C@H](CCCN=C(N)N)NC(=O)[C@H](CC(C)C)NC(=O)[C@@H](CC(C)C)NC(=O)[C@H](Cc1ccc(O)cc1)NC(=O)[C@H](CO)NC(=O)[C@H](Cc1c[nH]c2ccccc12)NC(=O)[C@H](Cc1cnc[nH]1)NC(=O)[C@@H]1CCC(=O)N1	inactive
NCCCC[C@H](NC(=O)[C@@H]1CCCN1C(=O)[C@@H]1CSSC[C@H](NC(=O)CNC(=O)CNC(=O)CN)C(=O)N[C@@H](Cc2ccc(O)cc2)C(=O)N[C@@H](Cc2ccccc2)C(=O)N[C@@H](CCC(N)=O)C(=O)N[C@@H](CC(N)=O)C(=O)N1)C(=O)NCC(N)=O (H-GGGCYFQNCPKG-NH2; disulfide 4-9)	inactive
NCCC[C@H](N)CC(=O)N[C@H]1CNC(=O)[C@H]([C@H]2C[C@H](O)NC(N)=N2)NC(=O)/C(=C/NC(N)=O)NC(=O)[C@H](CO)NC(=O)[C@H](CO)NC1=O (β3hOrn-[Dap]SS[ΔAla(Z-3-ureido)][X5]; lactam 1-C)	inactive

Compound	Potency
CCCC1C(=O)N2C(N(C)C)=Nc3ccc(C)cc3N2C1=O (stereo not given)	inactive
CC(=O)N[C@@H]1C(O[C@H]2O[C@H](C(=O)O)C(O)[C@H](O)[C@H]2O)[C@H](O)[C@@H](CO)O[C@H]1O[C@@H]1C(C(=O)O)O[C@@H](O[C@H]2[C@H](O)[C@@H](CO)OC(O)[C@@H]2NC(C)=O)[C@H](O)[C@H]1O (stereo not given in full)	inactive
COc1cc(C[C@@H]2NCCc3cc(O)c(O)cc32)cc(OC)c1OC	inactive
CC(=O)Nc1c(I)c(C(=O)N[C@H]2C(O)O[C@H](CO)[C@@H](O)[C@@H]2O)c(I)c(N(C)C(C)=O)c1I (stereo not given in full)	inactive
O=C(O)[C@@H](O)[C@H](O)[C@H](O)[C@@H](O)C(=O)O (tested in a mixture with another compound)	inactive
CC(=O)Nc1c(I)c(C(=O)O)c(I)c(N(C)C(C)=O)c1I	inactive
COC(=O)CCC(=O)CN	inactive
Cc1ccc(C2(O)CCN(CCCC(=O)c3ccc(F)cc3)CC2)cc1	inactive
CNc1cc(OC)c(C(=O)N[C@H]2CCN(Cc3ccccc3)[C@H]2C)cc1Cl	inactive
Cc1ccc(S(=O)(=O)NC(=O)N[C@@H](C)Cc2ccccc2)cc1	inactive
C=CC1=C(C)C2=CC3=NC(=C(CC(=O)[O-])C4=NC(=C(C)C4=C([O-])[O-])C=c4[n-]c(c(C)c4CC)=CC1=N2)C(CCC(=O)[O-])C3C.[Cu+2].[Na+].[Na+].[Na+] (stereo not given)	inactive
CCN(CC)CCOc1ccccc1OC	inactive
NC[C@@H]1O[C@H](O[C@H]2[C@@H](O)[C@H](O[C@@H]3[C@@H](O)[C@H](N)C[C@H](N)[C@H]3O[C@H]3O[C@H](CO)[C@@H](O)[C@H](O)[C@H]3N)O[C@@H]2CO)[C@H](N)[C@@H](O)[C@@H]1O	inactive
CC(=O)Oc1cccc(C(=O)O)c1OC(C)=O	inactive
OC1OC[C@@H](O)[C@H](O)[C@@H]1O (stereo not given in full)	inactive
CO[C@H]1[C@@H](O)[C@H](N)[C@@H](O[C@H]2O[C@H]([C@H](C)N)CC[C@H]2N)[C@H](O)[C@@H]1N(C)C(=O)CN	inactive
NCCCC[C@H](NC(=O)[C@@H]1CCCN1C(=O)[C@@H]1CSSC[C@H](N)C(=O)N[C@@H](Cc2ccccc2)C(=O)N[C@@H](Cc2ccccc2)C(=O)N[C@@H](CCC(N)=O)C(=O)N[C@@H](CC(N)=O)C(=O)N1)C(=O)NCC(N)=O	inactive
CC(=O)[C@@]1(O)CC[C@H]2[C@@H]3C=C(Cl)C4=CC(=O)[C@@H]5C[C@@H]5[C@]4(C)[C@H]3CC[C@@]21C	inactive
CCC(C)[C@@H](N)C(=O)O (stereo not given in full)	inactive
